Data taken from PubChem BioAssay AID493014 (National Center for Advancing Translational Sciences (NCATS), 2011).
Screen size: about 340,000 compounds; about 170 (0.05%) were called active. Not shown: some 26% with an inconclusive outcome. The full list was thinned out, with actives kept by preference. Values without a mark were called inactive. Calls follow the shape of the dose curve; as a rule, active = well fitted inhibition curve with a large enough effect in the signal ratio, with a control signal flat (not every such curve was filed as active); inconclusive = small, poorly fitted or top-dose-only effect, or effect the other way, or a change in a side signal; inactive = flat fitted curve, though single readings scatter; the % refers to the signal ratio.

Assay: qHTS Assay to Find Inhibitors of Chronic Active B-Cell Receptor Signaling
Details: ABC-DLBCL IkBa-CBG/CBR reporter, luminescence ratio, 4 h; series mostly up to 46.1 µM; activity change, negative = inhibition: at the top concentration
Excerpt: NIH Molecular Libraries Probe Production Network [MLPCN] NIH Chemical Genomics Center [NCGC] MLPCN Grant: 1 R03 DA031086-01A1 PI Name: Dr. R. Eric Davis NCGC Assay Overview: Diffuse large B-cell lymphoma (DLBCL) is the most common category of non-Hodgkin lymphoma, with ~20,000 new cases per year in the United States. DLBCL should be regarded as a collection of different neoplasms. Microarray gene expression analysis has defined two principal types of DLBCL, named for their similarity to normal B cell stages or activation states: a germinal center B-cell (GCB) type, and an activated B-cell (ABC) type. In ABC-DLBCL, a constitutive high-level activity of the NF-kappaB family of transcription factors has been observed (1) and NF-kappaB target genes are more highly expressed in ABC primary tumors than in GCB tumors. Functional studies have shown a constitutive high-level activity of the IkappaB (inhibitor of kappa-B) kinase (IKK) complex. […] Further analysis of DLBCL primary tumors for NF-kappaB target gene expression imply that although CARD11 is required for constitutive IKK activity in all ABC-DLBCL lines, mutations in CARD11 may be the root cause of IKK activation only in lines or tumors with such mutations. In other words, CARD11 mutations may explain NF-kappaB activation in only 10% of ABC-DLBCL cases. […] This process has been termed 'chronic active BCR signaling' (CABS). The goal of this screen is to find small-molecule inhibitors of the CABS pathway found in ABC-DLBCL lines using a cell-based assay that measures IkappaBalpa stability, which has already been extensively validated in the OCI-Ly3 line (PubChem AID:445; REF: 4). […] The assay uses green (CBG68) and red (CBR) emitting beetle luciferases [Chroma-GloTM developed by Promega Corp.] where the green luciferase is fused to IkappaBalpha and the red luciferase is present in its native state. Both luciferase genes are stably present in the TMD8 human ABC DLBCL cell line, but their expression is under the control of tetracycline-inducible promoters. Following the addition of doxycycline to induce expression of the luciferases, the green luminescence in control cultures rises only slowly because the CBG fusion partner IkappaBalpha is targeted by IKK activity for rapid degradation. In contrast, green luminescence rises rapidly in the presence of proteasome inhibitors or IKK inhibitors. The rise in red luminescence of CBR is not affected by proteasome or IKK inhibitors, and serves as normalization for cell number and nonspecific effects. Compounds were screened as a concentration-titration series that ranged from 46 uM to 3 nM.
NCGC Assay Protocol Summary: Cells were seeded in 1536-well plates at 5000 cells/4uL in IMDM medium containing 0.5% FBS, w/o phenol red, 1% penicillin/streptomycin. Then, 23 nL of compounds or DMSO were delivered to each well using a pin tool. One uL 20ng/ml doxycycline was then dispensed into white solid 1536-well plates and the plates were incubated at 37C/5% C02 in a cell incubator for 4 hrs. Then 4 uL luminescent substrate mix (in-house prepared: 150 mM Tris-Cl, pH 7.6, 3 mM MgCl2, 1% Triton X-100, 5 mM DTT, 0.2 mM CoA, 0.15 mM ATP, 5 mM D-luciferin, final concentrations) was added to each well. The plate was incubated at r.t. for 10-15 min. The plates were measured on a ViewLux plate reader for green luminescence (540/20 nm filter) and red luminescence (618/8 nm filter). The green and red luminescent signals were corrected for red and green luminescence filter overlap using previously determined filter calibration constants (determined using the procedure outlined in the Promega Technical Manual; REF 4). The %Activity was determined from the ratio of corrected green/red luminescent values. MG132 were used as control. […] Red luminescent %Activity was normalized to the difference between red luminesence in basal cells (0%Activity) and zero luminescence (-100% Activity). […]
Potency is read from the fitted curve at half-maximal effect.

SMILES | activity change, negative = inhibition | Potency
O=C(O)CCCn1c(=O)c2cccn2c2ccc(F)cc21 | 0.777% | 
CCc1ccc(C(=O)NNC(=O)C2CCN(c3ncnc4sc(C)c(C)c34)CC2)cc1 | -0.145% | 
O=C(Cc1ccc(S(=O)(=O)N2CCOCC2)s1)N1CCN(c2ccc(C(F)(F)F)cc2[N+](=O)[O-])CC1 | 9.72% | 
CCOC(=O)N1CCN(S(=O)(=O)c2ccc(OC)cc2)CC1 | -1.49% | 
Cc1ccc(C(=O)CN2C(=O)NC3(CCc4ccccc43)C2=O)c(C)c1 (stereo unspecified) | 3.73% | 
CC(C(=O)Nc1ccc(S(=O)(=O)N2CCCC2)cc1)N(C)Cc1ccc(F)cc1 (stereo unspecified) | -1.3% | 
COc1ccccc1-c1oc2ccccc2c1C#CCCCCO | -1.28% | 
CC(C)CC1NC(=O)c2cc(Cl)ccc2-n2c1nc1ccccc1c2=O (stereo unspecified) | 1.81% | 
C/C(=N\NC(=S)NC(C)C)c1ccc(C(C)(C)C)cc1 | -7.38% | 
COc1cc(/C=C2\Oc3ccc(C#Cc4ccc(O)cc4)cc3C2=O)cc(OC)c1 | 1.17% | 
Cc1cccc(C)c1Nc1nnc(SCC(=O)NCCCN2CCCC2=O)s1 | 0.388% | 
O=C(OCC(=O)N1CCCCCC1)c1ccc(Cl)nc1 | 3.23% | 
O=C(COc1ccc(F)cc1Br)NCC1COc2ccccc2O1 (stereo unspecified) | -20.7% | 
CC(NC(=S)Nc1ccc(OC(F)F)cc1)c1ccc(F)cc1 (stereo unspecified) | -0.112% | 
CSc1ccccc1NC(=O)c1cnc2sc(C)cn2c1=O | 5.7% | 
COc1ccc(C)cc1NC(=O)c1cc(-c2ccccc2)nc2c1cnn2C(C)C | -0.898% | 
CC(C)CN(C(=O)COC(=O)c1ccc(Cl)c(N)c1)c1c(N)n(Cc2ccccc2)c(=O)[nH]c1=O | 7.64% | 
CC/C(=N\NC(=S)NC(C)C)c1ccc(OC(F)F)cc1 |  | 22.4 µM (active)
Cc1ccc2nc(NC(=O)CSc3nc(=O)n(CCCN(C)C)c4c3CCC4)sc2c1 | -4.3% | 
COc1ccc(OCCCC(=O)Nc2cccc(S(=O)(=O)N3CCCCCC3)c2)cc1 | -11.7% | 
Cc1ccc(C)c(OCCC(=O)Nc2cccc(S(=O)(=O)N3CCCC3)c2)c1 | 6.06% | 
CC1CCCCC12NC(=O)N(CC(=O)OCc1c(F)cccc1Cl)C2=O (stereo unspecified) | 0.901% | 
O=C(NCCc1ccco1)c1ccc(OCc2cn3ccccc3n2)cc1 | 2.67% | 

SMILES | activity change, negative = inhibition | Potency
CN(CCc1ccccc1)C(=O)c1cccc(NC(=O)Cc2ccc([N+](=O)[O-])cc2)c1 | -0.71% | 
CCOc1ccc(S(=O)(=O)Nc2ccc(C(=O)NCCCN3CCCC3=O)cc2)cc1 | 1.73% | 
Cc1ccccc1-c1cc(C(=O)NCc2cccs2)n(CC2CC(c3cccnc3)=NO2)n1 (stereo unspecified) | -0.377% | 
C=CC[C@H](CC(=O)OC(C)(C)C)C(=O)OC[C@H]1CCCN1C(=O)[C@H](CC=C)CC(=O)N(CCO)Cc1ccccc1 | -0.82% | 
C/C=C/c1ccc(OCC(=O)NNC(=O)CN(C)S(=O)(=O)c2ccc(C)cc2)c(OC)c1 | 0.21% | 
COc1ccccc1S(=O)(=O)NCc1ccc(C(=O)N(C)Cc2ccc(F)cc2)cc1 | 1.52% | 
CC1CCc2sc(C(=O)NCC(c3ccco3)N3CCCCC3)cc2C1 (stereo unspecified) | 9.66% | 
Cc1ccnc(N2C(=O)c3ccc([N+](=O)[O-])cc3C2=O)c1 | 2.03% | 
CN(CC(=O)Nc1ccc(OC(F)F)cc1)S(=O)(=O)/C=C/c1ccccc1 | 1.8% | 
COc1ccc(S(=O)(=O)N2CCOCC2)cc1NC(=O)c1ccc(OCC(C)C)c(OC)c1 | -2.65% | 
CCCCNc1c(-c2ccc(OC)c(Sc3ccc(OC)cc3)c2)nc2ccc(Cl)cn12 | 3.06% | 
Cc1ccc2c(CN3CCN(S(=O)(=O)c4ccccc4C(F)(F)F)CC3)cc(=O)oc2c1 | -0.0569% | 
COc1ccc(NC(=O)CCC(=O)N2CCN(S(=O)(=O)c3ccc(C)cc3)CC2)c(OC)c1 | -0.736% | 
NC(=O)c1ccccc1N(Cc1ccccc1)S(=O)(=O)c1ccccc1 | -0.649% | 
Brc1ccc(CN2CC[C@H]3C=CCc4cccc(c43)C2)cc1 | 1.81% | 
CCCOc1ccccc1C1CC(=O)Nc2cc3c(cc21)OCO3 (stereo unspecified) |  | 23.1 µM (active)
COc1ccc(NC(=O)c2sc(N)nc2-c2ccccc2)cc1 |  | 12.6 µM (active)
O=C(CNS(=O)(=O)c1ccc2c(c1)OCCCO2)N1CCN(c2ccc(F)cc2)CC1 | -1.04% | 
Cc1c(C(=O)Nc2cccc(S(=O)(=O)N3CCOCC3)c2)oc2ccccc12 | 0.517% | 
O=C(OCc1cc(=O)n2ccsc2n1)C1(c2ccc(Cl)cc2)CC1 | -0.535% | 
C[C@H](OC(=O)n1ccnc1)[C@@H]1O[C@@]2(C)CCC[C@@H]1O2 | 4.3% | 
COc1ccc(C)cc1NC(=O)CN1c2cccc3cccc(c23)S1(=O)=O | -10.2% | 
O=C(c1ccc(N2CCOCC2)c([N+](=O)[O-])c1)N1CCN(c2ccccc2F)CC1 | 5.19% | 
